# Source: ChEMBL document CHEMBL3988442, “University of Dundee, Small-Polar-MMV Screening Library” (2021)
# Target: Shiga toxin 2 (Escherichia coli O157:H7) (UniProt P09385+P09386)
# Experiment: E. coli 0.157:H7 Shiga Toxin SOP - stx2 screening assay
# Format: functional
# Parameters: scale not given: direction of the effect not stated beside the values
# Conditions: 30 µM
row,Compound,Percent Effect
1,CN(Cc1ccc2c(c1)OCO2)Cc1nc2c(cnn2C)c(=O)[nH]1,27.6%
2,O=C(NCC1CC1)C1=NOC2(CCN(S(=O)(=O)c3cccs3)C2)C1 (stereo not given),-4.25%
3,Cc1nnc2n1CCN(CCS(=O)(=O)c1ccccc1)C2,-6.96%
4,Cn1cc(N2CC3(CCN(CC4CCOCC4)CC3)OCC2=O)cn1,-32.8%
5,COc1cccc(COCC(=O)N2CCCC(c3cc(C)[nH]n3)C2)c1 (stereo not given),28.3%
6,CC[C@H](C)[C@H](NC(=O)c1ccccc1-n1cnnn1)C(=O)OC,-29.9%
7,CCN(Cc1ccc2c(c1)OCO2)Cc1nc(C)no1,23.9%
8,Cc1ccc(C(=O)NCCCN2CCOCC2)c(Cl)c1,-18.1%
9,Cn1cccc1C(=O)N1CCCN(CCCc2ccccc2)CC1,-20.8%
10,CCN1C(=O)C(C)(C)c2cc(NC(=O)c3ccco3)ccc21,-25.1%
11,COC(=O)C(c1cc(F)ccc1F)N(C)C(=O)c1csnn1 (stereo not given),-19.1%
12,Cc1ccccc1CNC(=O)Cc1c(C)nc2cc(=O)[nH]n2c1C,17.8%
13,c1ccc2sc(CN3CCOC(Cn4cncn4)C3)nc2c1 (stereo not given),14%
14,Cc1cc2c(=O)n3c(nc2s1)CCN(C(=O)c1scnc1C)CC3,0.428%
15,Cc1cc(CC(=O)N(CC2CN(C)CCO2)c2nccs2)no1 (stereo not given),-18.7%
16,O=C(c1ccccn1)N1CCCC(c2nccn2Cc2ccncc2)C1 (stereo not given),4.41%
17,O=C(COc1cccc2c1CCC2=O)NCCSc1ccccc1,-30.6%
18,CCOC1COC2(CCN(S(=O)(=O)c3cccc(F)c3)CC2)C1 (stereo not given),-13%
19,CCN1CCCN(C(=O)c2cnc(OC(C)C)c(Cl)c2)CC1,-50.8%
20,CSCCCN1CCCC1c1noc(C)n1 (stereo not given),11.3%

row,Compound,Percent Effect
1,O=C(Nc1ccccc1)N1CCn2nnc(COc3cccnc3)c2C1,-2.97%
2,c1cnc(N2CCOC3(CCN(CC4CCCCC4)CC3)C2)nc1,-3.02%
3,CN(C(=O)C1CSCN1S(=O)(=O)c1ccc(F)cc1)C1CC1 (stereo not given),7.34%
4,COc1nc2c(cc1C(=O)N1C[C@H](N)C[C@H]1C(=O)NC(C)C)CCC2,12.5%
5,C[C@@H]1CN(C(=O)c2ccc(C#N)nc2)CC[C@@]1(O)C1CCOCC1,-2.97%
6,CCCNC(=O)C1CCN(Cc2csc(C(C)(C)C)n2)CC1,7.25%
7,Cc1ccccc1C(=O)Nc1cnn(CC(=O)NC2CCCC2)c1,-6.1%
8,CCc1noc(CN(C)Cc2ccc(N3CCCCC3)cc2)n1,-19.3%
9,Cc1nnc(NCc2ccccc2Cl)c(C#N)c1C,10.3%
10,O=C(Cn1c(=O)nc2n1C(=O)N(c1ccccc1)C2)Nc1ccccc1,16.3%
11,Cn1cccc1CNC(=O)CCCc1nnc2ccccn12,-34.1%
12,CCc1nnc2n1CCN(C(=O)C(C)COCc1ccccc1)C2 (stereo not given),31.4%
13,CCc1nc2n(n1)CC(Nc1cc(C)nc3ncnn13)CC2 (stereo not given),2.96%
14,CC(=O)N1[C@H](CN(C)C)C[C@@H]2CN(C(=O)c3cccc(F)c3)CC[C@@H]21,-3.85%
15,O=S(=O)(CCNC1CCc2ncnn2C1)c1ccccc1 (stereo not given),-24.1%
16,NC(=O)CC1CCN(C(=O)NCc2ccccc2-n2cccn2)CC1,-4.75%
17,CCOCC1CC2(CCN(C(=O)c3ccccc3F)CC2)CO1 (stereo not given),5.12%
18,CC(C)c1nccn1C1CCCN(C(=O)c2ccc3c(c2)OCO3)C1 (stereo not given),10.5%
19,CN1CCC(c2nnc(CN3CCC(O)CC3)n2C)CC1,-2.24%
20,CCCNC(=O)NC(=O)CN(CC(C)O)c1ccccc1 (stereo not given),20.6%
